# This is a sample that favours compounds with a hit; in the whole collection about 0.82% have one here.
# E coli Lon inh = E. coli protease La inhibition | P0A9M0 | purified E. coli Lon protease, fluorescence polarization | inhibition, % at 7.94 µM | hit rate 0.42% among 360,000 | AID 602123; in the data active = inhibition above about 13%, passing the limit was not always enough;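 also: 0% = enzyme with probe and DMSO and 100% = no enzyme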
# Keap1 Nrf2 FP = Keap1-Nrf2 (human) interaction inhibition; inhibition, % at 9.4 µM; Keap1 Kelch-Nrf2 peptide fluorescence polarization, 1536-well; hit rate 0.15% among 340,000; in the data active = inhibition above about 12%;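 also: human Keap1 Kelch domain with fluorescein labeled Nrf2 9mer peptide probe; 0% = neutral control wells and 100% = peptide positive control; higher means more block of Keap1 binding to Nrf2 peptide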
# Target sequence (Q14145 whole entry, looked up, the tested form may be a part): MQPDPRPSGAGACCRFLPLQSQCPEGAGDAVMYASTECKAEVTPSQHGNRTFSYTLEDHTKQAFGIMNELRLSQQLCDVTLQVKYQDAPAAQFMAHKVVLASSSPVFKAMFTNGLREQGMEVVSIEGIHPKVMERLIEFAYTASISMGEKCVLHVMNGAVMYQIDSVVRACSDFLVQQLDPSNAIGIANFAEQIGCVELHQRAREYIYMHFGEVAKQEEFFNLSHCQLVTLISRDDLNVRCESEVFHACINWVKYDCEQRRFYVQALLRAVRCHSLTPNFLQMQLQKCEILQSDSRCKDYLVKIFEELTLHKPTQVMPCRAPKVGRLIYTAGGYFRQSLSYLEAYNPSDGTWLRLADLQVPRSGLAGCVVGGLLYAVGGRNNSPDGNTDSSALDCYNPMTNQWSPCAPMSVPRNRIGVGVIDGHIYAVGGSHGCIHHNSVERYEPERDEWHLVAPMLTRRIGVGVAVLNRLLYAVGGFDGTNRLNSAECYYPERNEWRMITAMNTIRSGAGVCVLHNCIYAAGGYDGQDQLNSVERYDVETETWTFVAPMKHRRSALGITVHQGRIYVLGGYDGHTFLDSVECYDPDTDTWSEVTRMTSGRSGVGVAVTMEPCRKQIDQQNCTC
# cardiac RTF act = cardiac RTF calcium sensitization | P19429+P45379 | IANBD-labeled TnC RTF fluorescence at EC20 calcium; 0% EC20 calcium, 100% full calcium | activation, % at 7.2 µM | hit rate 0.24% among 340,000 | AID 493008;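 active = activation above the mean over all tested compounds plus 3 SD, cut at about 30% in these data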;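 also: rise in fluorescence read as greater calcium sensitivity of cardiac thin filaments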
# Cardiac RTF inh = cardiac RTF calcium desensitization | hit rate 0.12% among 340,000 | IANBD-labeled cardiac RTF, Ca2+ fluorescence | inhibition, % at 7.15 µM | P19429+P45379 | AID 493244;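 active = inhibition above the mean inhibition of all tested compounds plus 3 SD, cut at about 17% in these data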;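 also: assay run at fixed EC70 calcium of 1.6 mM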
# C-LANA FP = KSHV C-LANA DNA binding inhibition. MBP-C-LANA/FAM-LBS DNA binding, fluorescence polarization. inhibition, % at 9 µM. hit rate 0.078% among 340,000. AID 504423;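 active = highest replicate inhibition at or above 60% at 9 µM, even if other replicates fall short; inactive = all replicates below 60% inhibition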;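 also: 0% = neutral control wells and 100% = 4 µM acridine orange control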
# eLon confirm = E. coli Lon inhibition confirmation. AID 602230. purified E. coli Lon, fluorescence polarization. inhibition, % at 7.94 µM. shares compounds with E coli Lon inh. hit rate 31% among 1,400; in the data active = inhibition above about 16%;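 also: 0% = enzyme with probe and DMSO and 100% = no enzyme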
# Active calls of the source: *; i = inactive; . = no result given; + = active, no number.
SMILES,E coli Lon inh,Keap1 Nrf2 FP,cardiac RTF act,Cardiac RTF inh,C-LANA FP,eLon confirm
CCN1CCN(C(=O)CSCc2nc(-c3ccc(OC)c(OC)c3)oc2C)CC1,15.1*,-3.1,0.8,-6.3,0.1,6.9
Cc1cccc(C(=O)Nc2cccc3cccnc23)c1,-4.6,0.6,-3.9,-1.6,1.3,.
COc1cc(O)cc2cc3c(c(O)c12)C(=O)CC(C)(O)O3 (stereo not given),18.4*,1.4,12.0,4.1,16.1,24.0*
COC(=O)c1c(NC(=O)COC(=O)CNC(=O)c2cccc(OC(F)F)c2)sc(C)c1C,9.3,.,.,.,.,.
COCCCN1C(=O)C(CC(=O)NCCN2CCOCC2)CC(C(=O)N2CCOCC2)=C1C (stereo not given),-3.3,.,.,.,.,.
Cc1cc(-c2csc(N)n2)c(C)n1C,16.2*,0.0,0.6,-4.5,0.4,1.1
CCCCNC(=O)c1cc(-c2ccc(OC)cc2)on1,22.8*,3.3,1.2,1.0,-1.1,-6.4
N#Cc1c2c(c(=S)n(-c3ccccc3)c1N)CCCC2,34.2*,-0.9,12.9,-22.3,13.3,22.8*
CCCCN(C(=O)NC(=O)Nc1ccccc1OC)S(C)(=O)=O,19.8*,-4.1,5.9,4.1,0.8,5.4
Cc1ccc(C2C=C(c3ccccc3)Nc3ncnn32)cc1 (stereo not given),9.3,-1.1,0.3,-15.0,4.7,.
CCN(CC)C(=O)c1ccc2c3c(cccc13)C(=O)N(CCc1ccc(OC)c(OC)c1)C2=O,-4.2,-4.0,-3.3,-25.0,2.0,.
O=C1c2ccccc2C(=O)c2c(O)c(O)cc(O)c21,+,7.4,2.9,-3.7,11.0,+
O=C1NC(=O)C2(N1)C(=O)c1cccc3cccc2c13 (stereo not given),+,.,.,.,.,+
CC/C(=C\C(=O)c1ccncc1)Nc1ccc(O)cc1,26.0*,-0.7,1.0,-2.1,0.4,-3.5
O=C(COC(=O)CCC(=O)c1ccc(F)cc1)NCc1ccccc1Cl,-3.2,-2.1,-0.5,4.5,4.4,.
Cc1ccc(NC(=O)CSCC(=O)Nc2cccc(S(=O)(=O)N3CCCCCC3)c2)cc1,-6.4,-7.8,0.3,-1.6,-0.5,.
Cc1nnc(N2C(=O)c3cccc4c([N+](=O)[O-])ccc(c34)C2=O)s1,15.1*,-0.3,12.4,-12.1,0.6,13.3
COC(=O)c1cc(NS(=O)(=O)c2cccs2)cc(NS(=O)(=O)c2cccs2)c1,125.3*,6.4,-4.8,-11.1,0.1,15.7
O=C(CC1CCCCC1)NC1CCCC1,6.3,-2.3,-3.8,-0.6,0.0,.
O=C1c2cccc3cc([N+](=O)[O-])cc(c23)C(=O)N1/N=C/c1ccc(O)cc1O,16.6*,-0.5,4.2,-9.0,-0.6,19.8*
COc1ccccc1NC(=O)NC(=O)N(C(C)C)S(C)(=O)=O,3.1,-0.8,-4.5,2.6,0.9,.
CC(=O)Nc1ccc2c(O)cc(S(=O)(=O)O)cc2c1,-23.6,0.6,0.7,-5.5,11.7,.
CCN(CC)c1ccc(/C=N/NC(=O)c2cc3ccccc3[nH]2)cc1,16.1*,-1.3,-3.4,2.7,-2.4,8.8
Cc1ccc(NC(=O)COC(=O)c2ccc([N+](=O)[O-])o2)cc1S(=O)(=O)N1CCCCC1,14.2,-5.5,6.2,-1.6,0.8,.
COCCCNC(=O)CN(c1ccc(F)cc1)S(=O)(=O)c1ccc2c(c1)OCCO2,2.0,-4.6,2.8,-1.5,0.7,.
SMILES,E coli Lon inh,Keap1 Nrf2 FP,cardiac RTF act,Cardiac RTF inh,C-LANA FP,eLon confirm
COc1ccc(C(=O)NNC2=CC(=O)CC(C)(C)C2)cc1OC,17.2*,-3.1,3.6,-12.9,3.2,0.6
O=C(O)C1CCCC2CN3CCc4c([nH]c5ccccc45)C3C(O)C21 (stereo not given),20.3*,9.1,0.8,-6.6,10.7,2.0
O=C(O)CC(SCC(=O)Nc1ccc(S(=O)(=O)N2CCCC2)cc1)C(=O)O (stereo not given),17.4*,-8.7,12.0,-4.2,-0.3,0.3
CCOC(=O)c1c2c3c(c(Cl)ccc3[nH]c1=O)C(=O)c1ccccc1-2,17.2*,-0.6,.,.,-0.5,38.1*
O=C(NC(=S)Nc1cccc([N+](=O)[O-])c1)c1ccccc1,2.8,-1.1,.,.,-0.2,.
COc1ccc(NS(=O)(=O)c2ccc(Cl)s2)cn1,18.5*,5.4,12.4,-6.6,14.8,35.4*
Clc1ccccc1N=Nc1ccccn1,+,14.4*,24.4,-48.9,28.4,10.1
COC/C=C/C1=CC2=CC(=O)C(C)(OC(=O)c3cnc4ccccc4n3)C(=O)C2=CN1CCCOC(C)C (stereo not given),13.0,-3.0,-2.7,-2.7,-0.3,.
COc1ccc(OC)c(NC(=O)C2(C)CCN2CCOc2ccccc2)c1 (stereo not given),-6.1,.,.,.,.,.
OCCC1CN(Cc2ccsc2)CCN1C1CCCC1 (stereo not given),20.4*,-6.6,4.8,-1.5,4.0,2.7
O=C(CCS(=O)(=O)Cc1ccccc1F)N1CCc2ccccc2C1,17.9*,-3.0,11.3,-0.5,-0.2,-17.2
CCOc1ccc(NC(=S)N2CCC(N(C)CCN3CCOCC3)CC2)cc1,-10.5,2.2,-7.2,-3.2,-1.8,.
COc1ccccc1N1CCN(C(=O)c2c(-c3c(F)cccc3Cl)noc2C)CC1,21.2*,-6.8,-1.4,-1.4,-0.9,3.7
COc1ccc(NC(=O)CN(C)C(=O)CCc2c[nH]c3ccccc23)cc1,32.2*,-0.5,2.0,-9.1,-0.5,15.5
O=C(O)CN=CC1=C(O)CC(c2ccccc2)CC1=O (stereo not given),-7.2,-4.1,-0.7,-3.8,-0.3,.
O=c1oc2cc(O)c(Cl)cc2c2ccccc12,-1.6,-1.3,4.6,-5.0,0.2,.
CCCCNC(=O)C1(C)CCN1C(=O)c1ccc(OC)c(F)c1 (stereo not given),15.9*,.,.,.,.,-7.0
CCc1ccc(NC(=O)CC2C(=O)N(c3ccc(C)cc3)C(=O)N2CCc2ccncc2)cc1 (stereo not given),0.9,-3.0,-1.4,0.6,-0.1,.
COCc1cc(C)nc(SCc2ccc(Br)cc2)c1C#N,4.6,0.0,1.7,-8.4,-0.8,.
Cc1cccc(NC(=O)CN2CCCCCC2)c1,3.6,-4.0,1.1,7.7,0.6,.
CCc1nc2c(OCc3ccccc3C(=O)OC)cccn2c1N(C)C(=O)c1cccc(OC)c1,3.7,.,.,.,.,.
Cc1ccc(S(=O)(=O)N2CCC(C(=O)NCCCN3CCCC3=O)CC2)cc1,6.4,0.2,-2.2,1.8,3.9,.
CC(C)CC1C(=O)N(Cc2cn(CCC3OCCO3)nn2)CCS(=O)(=O)N1Cc1ccc(-c2cccc(N(C)C)c2)cc1 (stereo not given),-2.8,.,.,.,.,.
CNc1c2cccc(C)c2nc2c(C(=O)NCCN(C)C)cccc12,178.5*,0.4,19.3,-16.8,60.8*,195.2*
c1cc2c3c(cccc3c1)C(N1CCOCC1)=N2,31.9*,-0.5,.,.,4.8,27.7*

# Assay outcomes: PubChem, several laboratories
